Screening data from PubChem.
In the library only some 22% were active in any assay of this set; here they are far more common.
LmPK inhibitor: inhibitors of Leishmania mexicana pyruvate kinase; Q27686; purified LmPK, Kinase-Glo ATP luminescence, 1 h; Potency, µM (doses to about 57.5 µM), for inactives: at the highest dose activity change, negative = inhibition, actives largely listed as inhibitors; 290,000 tested, 0.37% active; further: potency means the concentration at half of the fitted maximal effect; on the % scale 0 is the no-effect control and ±100 the full control effect
Target sequence (Q27686 whole entry, looked up): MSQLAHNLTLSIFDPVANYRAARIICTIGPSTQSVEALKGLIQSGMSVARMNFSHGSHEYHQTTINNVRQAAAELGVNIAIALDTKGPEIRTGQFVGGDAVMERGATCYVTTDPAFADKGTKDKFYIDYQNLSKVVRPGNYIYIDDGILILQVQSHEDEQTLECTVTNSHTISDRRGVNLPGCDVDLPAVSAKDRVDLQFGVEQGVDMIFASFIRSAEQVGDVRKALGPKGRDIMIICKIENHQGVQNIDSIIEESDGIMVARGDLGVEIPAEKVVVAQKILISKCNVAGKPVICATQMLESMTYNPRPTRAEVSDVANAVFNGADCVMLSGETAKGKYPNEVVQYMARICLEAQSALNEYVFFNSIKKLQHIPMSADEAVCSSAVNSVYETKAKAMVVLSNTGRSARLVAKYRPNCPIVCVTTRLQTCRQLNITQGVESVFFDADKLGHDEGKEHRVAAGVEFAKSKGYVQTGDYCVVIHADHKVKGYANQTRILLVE
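Kinase-Glo luminescence read after 1 h RT reaction of 0.1 nM LmPK with 0.5 mM PEP and 0.1 mM ADP. Activity scaled between uninhibited and enzyme-free controls.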
Pf growth 96h: P. falciparum growth inhibition at 96 hour, primary screen for plastid delayed-death inhibitors. Potency, µM (top dose mostly 28.7 µM), for the others: at the top dose activity change, negative = inhibition, usual class: inhibitors. P. falciparum luciferase reporter growth, 96 h. 320,000 tested, 6.9% active. AID 504834; further: potency means the concentration at half of the fitted maximal effect; on the % scale 0 is the no-effect control and ±100 the full control effect
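96 h incubation, 37 C, 5% CO2, of luciferase-reporter P. falciparum-infected RBCs (2% hematocrit, 0.05% parasitemia final) with test compounds; endpoint luminescence.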
CHX counter: counter-screen for Shiga toxin inhibitors: cycloheximide protein synthesis inhibition. 300,000 tested, 12% active. cell reporter, cycloheximide protein synthesis inhibition counterscreen. AID 2314. max response, %; in the data active means max response mostly above about 13%, no sharp cut-off; inactive means mostly below about 14%; further: read at 38.3 µM for the half of the compounds with a filed dose; 0% is about no effect
Pf growth 48h: P. falciparum growth inhibition at 48 hours (one generation); 310,000 tested, 5.9% active; Potency, µM (doses to about 28.7 µM), without a hit: at the highest dose activity change, negative = inhibition, hits mostly inhibitors; P. falciparum luciferase growth in erythrocytes, 48 h; AID 504832; further: potency means the concentration at half of the fitted maximal effect; on the % scale 0 is the no-effect control and ±100 the full control effect
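Luminescence readout; reporter = integrated firefly luciferase in P. falciparum. RBC culture at 2% hematocrit, 0.1% parasitemia final, 37 C/5% CO2; decreased signal taken as growth inhibition.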
Shiga inhibitor: inhibitors of Shiga toxin in Vero cells. Vero cells, Shiga toxin protein synthesis inhibition reporter. inhibition, % at 38.7 µM. 290,000 tested, 9.2% active. AID 2315; in the data active means inhibition mostly above about 28%, no sharp cut-off; inactive means mostly below about 43%; further: 0% is about no effect
* marks the source's active call; other numbers are inactive results; ? = inconclusive; / = not tested or not shown; [ ] = another dose, or the depositor's remark. Unless noted, the call rests on the fitted dose curve; in most records, active means well fitted inhibition curve with a large enough effect; inconclusive means small, poorly fitted or top-dose-only effect, or another doubt; inactive means no such curve, though single readings can be large or run the other way.

SMILES	LmPK inhibitor	Pf growth 96h	CHX counter	Pf growth 48h	Shiga inhibitor
Clc1ccccc1-c1nc(-c2cccnc2)no1	-27.6%	58.6%	24.6*	51.7%	83.4*
O=c1c2[nH]c3ccccc3c2nc2n1CCS2	-0.2%	32.1%	11.5	9.7%	23.3
COc1cccc(NC(=O)C2CCN(S(=O)(=O)c3ccc4c(c3)C(C)(C)C(=O)N4C)CC2)c1	-2.3%	?	10.6	-30.7%	-5.9
COc1ccccc1NC(=S)N(CCCN1CCOCC1)Cc1cccs1	1.5%	34.0%	9.3	?	-3.6
CCOc1ccccc1/C=C/c1onc(C)c1S(=O)(=O)N1CCC(C(=O)N2CCCCCC2)CC1	4.3%	?	-2.0	7.38µM*	-7.2
COc1ccc2nc(/N=C/c3c(C)[nH]n(-c4ccc(C)cc4)c3=O)sc2c1	12.6µM*	?	17.4*	34.2%	13.9
NS(=O)(=O)c1ccc(CCNC(=O)c2coc3ccccc3c2=O)cc1	5.1%	4.6%	-1.0	3.0%	-5.5
COC(=O)Cn1c(=NC(=O)c2ccc([N+](=O)[O-])s2)sc2cc(Br)ccc21	-2.1%	0.828µM*	15.4*	?	39.3
C(=C\c1ccccn1)/c1cccnc1	-22.0%	107.3%	21.2*	104.5%	66.7*
NS(=O)(=O)c1ccc(CNC(=O)c2ccc3ccccc3n2)cc1	8.2%	32.0%	0.6	26.2%	6.8
COC(=O)CCCC1=CC2=CC(=O)C(C)(OC(=O)c3cccs3)C(=O)C2=CN1Cc1ccccc1 (configuration not stated)	-2.1%[11.5 µM]	?	1.9	13.1µM*	-3.5
COc1cccc(CN(C)C(=O)c2cccc(NC(=O)CC3SC(N4CCCCC4)=NC3=O)c2)c1OC (configuration not stated)	/	9.28µM*	/	10.4µM*	/
COc1ccc(OC)c(Cc2nnc(CCC(=O)NC3C4CC5CC(C4)CC3C5)o2)c1 (configuration not stated)	-2.5%	0.2%	6.5	10.4µM*	-15.6
CCCN(CCC)C(=O)C1CCN(c2cc(C)nc3c(-c4ccc(OC)c(OC)c4)c(C)nn23)CC1	1.2%	?	-3.3	?	-13.3
CC(NC(=O)COC(=O)c1cccs1)c1ccccc1 (configuration not stated)	-14.2%	-7.7%	11.6*	16.0%	30.7
O=C(OCC(=O)N1CCN(c2ccccc2)CC1)c1ncc(Cl)c(Cl)c1Cl	/	28.9%	/	-10.6%	/
CC(=O)N[C@H]1[C@H](O[C@@H]2c3ccc(c(Cl)c3)Oc3cc4cc(c3O[C@@H]3O[C@H](CO)[C@@H](O)[C@H](O)C3C)Oc3ccc(cc3Cl)C[C@H]3NC(=O)[C@@H](N)c5ccc(O)c(c5)Oc5cc(O)cc(c5)[C@H](NC3=O)C(=O)N[C@H]4C(=O)N[C@H]3C(=O)N[C@@H]2C(=O)N[C@@H](C(=O)O)c2cc(O)cc(O[C@H]4O[C@H](CO)[C@@H](O)C(O)[C@@H]4O)c2-c2cc3ccc2O)O[C@H](CO)[C@@H](O)[C@@H]1O (some centres not stated)	/	?	/	-5.0%[12.8 µM]	/
O=C(CNc1ccc(Br)cc1)Nc1cccc(S(=O)(=O)N2CCCC2)c1	/	-51.3%	/	-85.0%	/
O=C(CN1CCCCCC1)Nc1cc(C(F)(F)F)ccc1Cl	-16.1%	0.0%	0.6	6.4%	-7.3
N#CC(C(=O)Nc1cccc(Cl)c1)=C1Nc2ccccc2N1	-8.0%	-11.5%	9.6	14.8%	-28.7
O=C(NCCc1ccc(Cl)cc1)c1ccc2c(c1)OCCO2	-0.3%	3.6%	41.8*	104.0%	/
CN1C(=O)C(O)(c2nnc(-c3ccccc3)o2)c2ccccc21 (configuration not stated)	-0.6%	25.4%	18.5*	113.6%	46.3
Cc1ccc(SCC(=O)N2CCc3ccccc32)cc1	0.0%	?	45.9*	77.2%	52.6*
C=CCN1C(=O)C2(OCCCO2)c2cc(Cl)ccc21	-0.2%	?	-1.5	-9.9%	-6.5
CC1CCCCC1NC(=O)CN1C(=O)NC(Cc2ccccc2)(Cc2ccccc2)C1=O (configuration not stated)	-2.5%	/	-1.6	-8.1%	-22.0
SMILES	LmPK inhibitor	Pf growth 96h	CHX counter	Pf growth 48h	Shiga inhibitor
COc1ccc(O)c(C(=O)c2cnc3onc(C)c3c2)c1	4.9%	9.28µM*	21.3*	?	17.5
C#CCOc1ccccc1CNC1CCN(Cc2ccccc2)CC1	-1.5%	13.1µM*	-2.1	9.28µM*	12.3
N#CC(C(=S)Nc1ccccc1)c1nc2ccccc2[nH]1 (configuration not stated)	-1.1%	4.65µM*	18.7*	?	24.7
CC1CCCC2(C1)NC(=S)N(c1ccccc1)N2 (configuration not stated)	-1.9%	66.3%	28.4*	39.4%	27.5
COc1ccccc1CNCC(O)(c1ccc(F)cc1)c1ccc(F)cc1	2.2%	4.65µM*	-1.5	3.7µM*	-3.7
c1ccc(-c2ccc(-c3nc(-c4ccncc4)no3)cc2)cc1	7.8%	-27.3%	34.8*	/	82.0
COc1ccc(C2C=C(Nc3ccccc3)C(=O)N2c2ccccc2)cc1OC (configuration not stated)	1.1%	?	37.7*	-4.4%	65.7*
COc1cccc(CNCCSc2nnnn2C)c1OC	8.5%	23.8%	-5.8	/	-3.9
Cn1nc(-c2ccc(Cl)cc2)cc1NC(=O)CCCC(=O)O	10.5%	26.1%	-1.7	16.1%	-4.9
CC1CCN(C(=O)COC(=O)C2CCN(S(=O)(=O)c3ccc4c(c3)OCCO4)CC2)CC1	/	7.4%	/	-16.0%	/
O=C(CN1CCN(Cc2ccccc2Cl)C1=O)NCCCN1CCOCC1	5.8%	19.9%	-3.4	1.9%	-3.4
COc1ccc2c(c1)C(C)=CC(C)(C)N2C(=O)CSc1nnc(-c2ccc(C)cc2)o1	1.2%	-1.8%	1.1	9.28µM*	-8.1
COCCNC(=O)NC(=O)COC(=O)c1cc([N+](=O)[O-])ccc1Sc1nc(C)cs1	2.2%	13.5%	-4.7	0.4%	-21.3
CCOc1ccc(N/C(C)=C\C(=O)c2ccc3c(c2)OCCO3)cc1	0.7%	21.8%	50.1*	?	85.7*
O=C(CN1C(=O)CSc2ncccc21)Nc1cccc(Cl)c1	-4.8%	2.1%	11.3	16.5µM*	19.4
COc1ccc(-c2cc(C(F)(F)F)n3nc(C(=O)N(C)Cc4ccccc4)cc3n2)cc1OC	-4.3%	-35.2%[5.75 µM]	1.6	6.57µM*	19.2
CC(C)Oc1ccc(-c2nc(NCC3CCCO3)c3ccccc3n2)cc1 (configuration not stated)	-1.8%	?	20.3*	?	47.4*
O=C(COC(=O)c1ccccc1Nc1ccc(SC(F)F)cc1)NCc1ccco1	2.2%	?	33.2*	?	62.7*
CC(=O)c1c(C)[nH]c(C(=O)Nc2cccc(S(=O)(=O)N(C)C)c2)c1C	5.3%	38.1%	30.9*	37.4%	49.6
CCN(CC(=O)NCC1CCCO1)S(=O)(=O)c1ccc2ccccc2c1 (configuration not stated)	-2.7%	-17.8%	-0.8	13.9%	-7.3
Nc1cc2c(cc1C(=O)c1ccccc1)OCCO2	-0.8%	-3.0%	-2.7	63.3%	-16.0
